# Only some compounds are listed: those with a hit (about 1.3% of all), similar ones and a draw of the others.
# HTT promoter inh – inhibits huntingtin promoter activity. Potency, µM (top dose mostly 57.5 µM), inactives show at the top dose activity change, negative = inhibition, most hits filed as inhibitors. 48,000 tested, 0.93% active. HEK293 HTT promoter firefly luciferase reporter, 24 h; also: nearly all actives have a fitted effect of over 50% in size
#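 HEK293 luciferase promoter-reporter cells (2,500/well) plated 24 h, then compounds added at up to 57.5 uM final for 24 h at 37 °C. Firefly luminescence by Dual-Glo, normalized to vehicle (0%) and zero RLU (-100%).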
# GALC G270D up – galactocerebrosidase G270D activity enhancement, cell-based; P54803; 145M-Twi-hGALC-G270D cells, HMU-beta-Gal fluorescence, 48 h; Potency, µM (doses to about 57.5 µM), usual class: activators; 45,000 tested, 0.1% active; AID 1159614; also: 0% is about no effect; nearly all actives have a fitted effect of over 65% in size
#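 qHTS, 1536-well; 145M-Twi-hGALC-G270D cells (WT line also made) in DMEM/F12 + 10% FBS; compound incubation on live cells; HMU-β-gal 0.1 mM final, pH 5.2, NaTC; carbonate stop; fluorescence increase = enhanced residual activity.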
# FH mod – Identification of activators of human fumarate hydratase by quantitative high-throughput screening; Fumarate hydratase, mitochondrial (Homo sapiens), P07954; FH coupled MDH/diaphorase resazurin fluorescence, 15 min; Potency, µM (doses to about 79.9 µM), inactives show at the top dose activity change, negative = inhibition, usual class: inhibitors; 54,000 tested, 0.22% active; also: % is scaled to controls: 0 for no effect and ±100 for the full control effect; the screen sought activators but most active calls are inhibition curves; nearly all actives have a fitted effect of over 45% in size
# Target sequence (P07954 whole entry, looked up): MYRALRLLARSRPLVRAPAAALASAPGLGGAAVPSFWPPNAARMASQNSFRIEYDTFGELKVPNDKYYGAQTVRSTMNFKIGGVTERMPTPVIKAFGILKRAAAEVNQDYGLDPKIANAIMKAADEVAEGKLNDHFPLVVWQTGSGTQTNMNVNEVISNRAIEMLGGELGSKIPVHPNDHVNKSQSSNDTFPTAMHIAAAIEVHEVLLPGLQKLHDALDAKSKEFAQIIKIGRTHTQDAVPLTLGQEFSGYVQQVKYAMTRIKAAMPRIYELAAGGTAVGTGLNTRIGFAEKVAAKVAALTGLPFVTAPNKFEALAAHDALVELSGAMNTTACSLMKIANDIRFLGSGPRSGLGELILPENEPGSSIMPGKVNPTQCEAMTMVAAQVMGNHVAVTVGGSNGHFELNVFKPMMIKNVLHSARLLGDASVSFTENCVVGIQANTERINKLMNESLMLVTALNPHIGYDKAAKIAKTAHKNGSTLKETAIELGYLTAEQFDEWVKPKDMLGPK
# HTT-AS act – HTT-AS promoter activation; HEK293 HTT-AS promoter firefly luciferase reporter, 24 h; response scale: percent change from vehicle, -100% = no light; Potency, µM (top dose mostly 57.5 µM), for inactives: at the top dose activity change, positive = activation, most hits filed as activators; 48,000 tested, 0.24% active; AID 1508624; also: nearly all actives have a fitted effect of over 55% in size
#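 Quantitative HTS used concentration series of up to 57.5 uM final on HEK293 luciferase reporter cells, 24 h at 37 degrees C. Readout was Dual-Glo firefly luminescence.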
# Starred values were filed as active, the others as inactive; i = inactive; ? = inconclusive; . = no result given; [ ] = another dose, or the depositor's remark. Calls follow the shape of the dose curve; as a rule, active = well fitted curve in the direction sought with a large enough effect; inconclusive = small, poorly fitted or top-dose-only effect, or another doubt; inactive = no such curve, though single readings can be large; an effect the other way counts as inactive or inconclusive. Potency is read from the fitted curve at half-maximal effect.
SMILES,HTT promoter inh,GALC G270D up,FH mod,HTT-AS act
Cc1ccc(NC(=O)CCc2c(C)nc3cc(-c4ccccc4)nn3c2C)cc1F,2µM*,i,-8.5%,-70.9%
Cc1ccc(Cl)cc1NC(=O)C(=O)NCCc1sc(-c2ccc(F)cc2)nc1C,-15.5%,i,10.4%,-4.7%
COC(=O)c1ccc([C@H]2Nc3ccc(S(=O)(=O)Nc4ccc(C)cc4)cc3[C@H]3C=CC[C@H]32)cc1,-20.2%,i,-20.8%,-11.2%
Cc1c(-c2ccc(Cl)cc2)c(=O)oc2c(CN3CCCC3)c(O)ccc12,-0.2%,39.8µM*,-11.4%,-19.6%
Cc1nc2c(-c3ccc(F)cc3)c(C)nn2c(C)c1CCC(=O)N1CCN(c2ccccc2)CC1,-10.0%,i,?,-13.6%
CCCCc1ccc(NC(=O)c2ccc3c(c2)CCN3S(=O)(=O)CC)cc1,22.4µM*,i,1.6%,-46.9%
Cc1cc(=O)oc2cc(O)ccc12,-12.7%,28.2µM*,3.9%[53.3 µM],-12.4%
CCN(CC)CCOc1ccc(C(=C(Cl)c2ccccc2)c2ccccc2)cc1,-9.3%,.,5.6%[53.3 µM],24.3µM*
COc1ccccc1-c1cc2nc(C)c(CCC(=O)NCCc3cccc(C)c3)c(C)n2n1,?,i,-20.9%,-59.9%
COc1ccc(Cn2ccn(Cc3cccc(C)c3)c(=O)c2=O)cc1,-17.7%,i,-6.7%,-6.8%
Cc1nc2c(-c3ccccc3)c(C)[nH]n2c(=O)c1Cc1ccc(Br)cc1,12.6µM*,i,9.3%,-65.5%
O=C1c2ccccc2-[n+]2ccc3c([nH]c4ccccc43)c21,?,.,6.85µM*,-92.6%
O=C(Nc1cc(-c2nc3cc(Cl)ccc3o2)ccc1Cl)c1cccc2ccccc12,24.6%,i,14.0%,17.8µM*
CC(C)c1ccc(NC(=O)c2ccc3c(c2)CCN3S(=O)(=O)c2ccccc2)cc1,-27.1%,i,-21.5%,-14.6%
Cc1cnc(NC(=O)Nc2cc(Br)c(C)cc2OC[C@@H]2CNCCO2)cn1,-27.7%,.,-1.2%[53.3 µM],-24.7%
COc1ccc(CN(Cc2ccco2)C(=O)COc2ccc(Cl)cc2C)cc1,?,i,-16.0%,-16.9%
COc1ccc(CCNC(=O)CCc2c(C)nc3cc(-c4ccc(Cl)cc4)nn3c2C)c(OC)c1,2µM*,i,0.6%,-74.3%
CCOc1ccccc1C1CC(=O)NC(C)=C1C(=O)OC1CCCCCC1 (configuration not stated),31.6µM*,i,-18.7%,-44.7%
CC1(c2ccccc2)CC(C)(C)N(C(=O)c2ccccc2Cl)c2ccccc21 (configuration not stated),-28.3%,i,-9.3%,-39.0%
CCOc1ccc(NC(=O)C(=O)NCc2ccco2)cc1,-18.1%[11.5 µM],i,5.8%,15.6%
COCCCn1c(SCc2ccccc2F)nc2c(sc3ccccc32)c1=O,-10.2%,31.6µM*,-28.9%,-20.9%
CCCNC(=O)c1cc2n(n1)CCCN(Cc1ccc(C)cc1)C2=O,-21.0%,i,-15.8%,0.2%
CCN(CC)CCCNC(=O)c1ccc2c(c1)NC(=O)C(CS(=O)(=O)Cc1cccc(Br)c1)N2 (configuration not stated),-14.2%,35.5µM*,-12.8%,-21.9%
COc1ccc(-c2nc(C)c(CCNC(=O)c3cccs3)s2)cc1,1.1%,i,-12.0%,18.6%
COc1ccc(CNC(=O)C(=O)NCC(c2cccnc2)N2CCN(c3ccccc3)CC2)cc1 (configuration not stated),12.6µM*,i,-4.6%,-36.2%
SMILES,HTT promoter inh,GALC G270D up,FH mod,HTT-AS act
COC(=O)c1c(C)oc2ccc(N(C(=O)c3ccncc3)S(=O)(=O)c3cc(C)ccc3C)cc12,28.2µM*,i,-20.6%,-38.6%
Cc1c(C(=O)O)oc2c1-c1nn(Cc3ccc(Cl)cc3)cc1CC2,?,i,-39.0%,-24.0%
CSc1ccc(CCNC(=O)CCc2c(C)nc3cc(-c4ccccc4)nn3c2C)cc1,2µM*,i,1.0%,-68.2%
COc1ccc(CCNC(=O)c2c(C)nn(-c3ccc(F)cc3)c2-n2cccc2)cc1OC,20µM*,i,-9.0%,-34.3%
CCOC(=O)c1ccc2ncc(C(=O)OCC)c(NCCc3ccc(OC)c(OC)c3)c2c1,-19.1%,i,?,-18.4%
CCOc1ccc(CCNC(=O)c2nn(-c3ccc(OC)c(Cl)c3)c(=O)c3c2c2ccccc2n3C)cc1OCC,-1.8%,i,-4.1%,-6.2%
Cc1nc2nc(-c3ccc(Cl)cc3Cl)nn2c(C)c1CCC(=O)Nc1ccc(F)cc1,7.94µM*,i,8.2%,-80.3%

# Source: PubChem BioAssay (National Center for Advancing Translational Sciences (NCATS))
